# Compounds without any hit were thinned out: in the full panel of roughly 83,000, 20% have a hit.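 48-hour exposure, single concentration, 96-well plates; percent growth endpoint where 0 means no net growth. Active: below 10.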 Unmarked numbers belong to inactive results. Active and inactive are the calls of the source.
# What was measured:
# Test in all cases: NCI-60 one-dose screen, 48 h (100 = growth as untreated, 0 = no growth, -100 = all killed)
# Conditions in all cases: 10 µM unless noted
# NCI/ADR-RES ovarian = system: NCI/ADR-RES ovarian
# T-47D breast = system: T-47D breast
# BT-549 breast = system: BT-549 breast
# MDA-MB-435 melanoma = system: MDA-MB-435 melanoma
# SW-620 colon = system: SW-620 colon
# MCF7 breast = system: MCF7 breast
# HCT-116 colon = system: HCT-116 colon
# HCC-2998 colon = system: HCC-2998 colon
# KM12 colon = system: KM12 colon
SMILES,growth (NCI/ADR-RES ovarian),growth (T-47D breast),growth (BT-549 breast),growth (MDA-MB-435 melanoma),growth (SW-620 colon),growth (MCF7 breast),growth (HCT-116 colon),growth (HCC-2998 colon),growth (KM12 colon)
CO[C@H](C(=O)O)[C@@H]1Cc2cc3cc(OC4CC(OC5CC(O)C(O)C(C)O5)C(O)C(C)O4)c(C)c(O)c3c(O)c2C(=O)[C@H]1OC1CC(OC2CC(OC3CC(C)(O)C(O)C(C)O3)C(O)C(C)O2)C(O)C(C)O1 (stereo partly specified),74%,12.8%,-41.9% (active),1.21% (active),19.1%,7.44% (active),6.04% (active),-37.8% (active),7.07% (active)
COc1ccc(C(O)(C(=O)O)c2ccc(OC)cc2)cc1,97.8%,76.4%,106%,102%,95.2%,88.6%,83.2%,90.6%,87.7%
CCCCCN(CCCCC)CC(O)c1cc(Cl)ccc1OC (stereo unspecified),32.4%,35%,79.8%,42.8%,25%,15.8%,4.09% (active),17.2%,29.8%
CC(CC1CCCCC1)NCc1ccccc1 (stereo unspecified),93.7%,102%,97.7%,103%,94%,96.4%,96.6%,95.3%,101%
CC[C@H](C)[C@H](NC(=O)c1cccn1C)C(=O)N(C)[C@H](C[C@@H](OC(C)=O)c1nc(C(=O)N[C@@H](Cc2ccccc2)C[C@H](C)C(=O)OC)cs1)C(C)C,7.66% (active),64%,-27% (active),-18.2% (active),26.2%,15%,-3.74% (active),18.4%,10%
CCC(=O)Nc1ccc(Cl)c(Cl)c1,102%,87.3%,113%,107%,101%,93.1%,99.1%,93.9%,99.9%
CCOC(=O)N[C@H]1CCc2c(Br)c(OC)c(OC)c(OC)c2-c2ccc(SC)c(=O)cc21,11.8%,42.6%,3.55% (active),-54.2% (active),16.7%,10.8%,-5.72% (active),14.6%,-8.71% (active)
COC(=O)[C@@H](C)C[C@H](Cc1ccc(F)cc1)NC(=O)c1csc([C@@H](C[C@H](C(C)C)N(C)C(=O)[C@@H](NC(=O)[C@H]2CCCCN2C)C(C)C)OC(C)=O)n1,25.2%,77.3%,-18.6% (active),-28.8% (active),26.9%,22.2%,4.23% (active),21.8%,12.4%
Cc1c(O)c(CN(CCCl)CCCl)cc(CN(CCCl)CCCl)c1O,103%,79.3%,99.1%,96.8%,67.9%,67.5%,84%,90.6%,103%
CCOC(=O)CCN(C)C1=Nc2ccc(Cl)cc2C(c2ccccc2)=[N+]([O-])C1,104%,101%,88.9%,115%,104%,97.1%,112%,102%,104%
Clc1cccc(N2COOC3(OOC2)C2CC4CC(C2)CC3C4)c1,44.4%,69.4%,88%,73.3%,95.5%,93.1%,88.2%,98.1%,65.7%
CC(=O)O[C@@H]1CC[C@]2(C)[C@H]3CC[C@]4(C)C(=O)CC[C@H]4[C@@H]3C[C@@H]3SC(N)=N[C@@]32C1,44%,65.8%,45.2%,2.34% (active),44.1%,32.6%,32.7%,82.1%,33.1%
COC(=O)[C@@H](C)C[C@H](Cc1ccccc1)NC(=O)c1nc([C@@H](C[C@H](C(C)C)N(C)C(=O)[C@@H](NC(=O)[C@H]2CCCCN2C)C(C)C)OC(C)=O)sc1C,16.5%,66.1%,-23.4% (active),-31.5% (active),20.1%,12.3%,2.54% (active),13.8%,8.06% (active)
C=CC[PH+](c1ccccc1)c1ccccc1.C=CC[PH+](c1ccccc1)c1ccccc1.[Cl][Pt][Cl],97%,0.0943% (active),78%,64.9%,2.38% (active),31.9%,3.92% (active),94.9%,77.8%

# Reference: PubChem BioAssay (NCI)
